Data reported in the supplement of paper PMC11732987, “Enantioselective OTUD7B fragment discovery through chemoproteomics screening and high-throughput optimisation” (Communications Chemistry, 2025).

Key:
Test in all cases: log2 ratio of Biotin-Ahx-Ub-VS probe labelling (fragment/DMSO); higher = less target engagement (more negative = stronger competition), active = hit call of the paper (q ≤ 0.05, log2 ratio ≤ -1)
Details in all cases: compound concentration: 200 uM; treatment time: 3 h
[1] = target: USP34 (UniProt Q70CQ2)
USP34, sequence (Q70CQ2 whole entry, the tested form may be a part): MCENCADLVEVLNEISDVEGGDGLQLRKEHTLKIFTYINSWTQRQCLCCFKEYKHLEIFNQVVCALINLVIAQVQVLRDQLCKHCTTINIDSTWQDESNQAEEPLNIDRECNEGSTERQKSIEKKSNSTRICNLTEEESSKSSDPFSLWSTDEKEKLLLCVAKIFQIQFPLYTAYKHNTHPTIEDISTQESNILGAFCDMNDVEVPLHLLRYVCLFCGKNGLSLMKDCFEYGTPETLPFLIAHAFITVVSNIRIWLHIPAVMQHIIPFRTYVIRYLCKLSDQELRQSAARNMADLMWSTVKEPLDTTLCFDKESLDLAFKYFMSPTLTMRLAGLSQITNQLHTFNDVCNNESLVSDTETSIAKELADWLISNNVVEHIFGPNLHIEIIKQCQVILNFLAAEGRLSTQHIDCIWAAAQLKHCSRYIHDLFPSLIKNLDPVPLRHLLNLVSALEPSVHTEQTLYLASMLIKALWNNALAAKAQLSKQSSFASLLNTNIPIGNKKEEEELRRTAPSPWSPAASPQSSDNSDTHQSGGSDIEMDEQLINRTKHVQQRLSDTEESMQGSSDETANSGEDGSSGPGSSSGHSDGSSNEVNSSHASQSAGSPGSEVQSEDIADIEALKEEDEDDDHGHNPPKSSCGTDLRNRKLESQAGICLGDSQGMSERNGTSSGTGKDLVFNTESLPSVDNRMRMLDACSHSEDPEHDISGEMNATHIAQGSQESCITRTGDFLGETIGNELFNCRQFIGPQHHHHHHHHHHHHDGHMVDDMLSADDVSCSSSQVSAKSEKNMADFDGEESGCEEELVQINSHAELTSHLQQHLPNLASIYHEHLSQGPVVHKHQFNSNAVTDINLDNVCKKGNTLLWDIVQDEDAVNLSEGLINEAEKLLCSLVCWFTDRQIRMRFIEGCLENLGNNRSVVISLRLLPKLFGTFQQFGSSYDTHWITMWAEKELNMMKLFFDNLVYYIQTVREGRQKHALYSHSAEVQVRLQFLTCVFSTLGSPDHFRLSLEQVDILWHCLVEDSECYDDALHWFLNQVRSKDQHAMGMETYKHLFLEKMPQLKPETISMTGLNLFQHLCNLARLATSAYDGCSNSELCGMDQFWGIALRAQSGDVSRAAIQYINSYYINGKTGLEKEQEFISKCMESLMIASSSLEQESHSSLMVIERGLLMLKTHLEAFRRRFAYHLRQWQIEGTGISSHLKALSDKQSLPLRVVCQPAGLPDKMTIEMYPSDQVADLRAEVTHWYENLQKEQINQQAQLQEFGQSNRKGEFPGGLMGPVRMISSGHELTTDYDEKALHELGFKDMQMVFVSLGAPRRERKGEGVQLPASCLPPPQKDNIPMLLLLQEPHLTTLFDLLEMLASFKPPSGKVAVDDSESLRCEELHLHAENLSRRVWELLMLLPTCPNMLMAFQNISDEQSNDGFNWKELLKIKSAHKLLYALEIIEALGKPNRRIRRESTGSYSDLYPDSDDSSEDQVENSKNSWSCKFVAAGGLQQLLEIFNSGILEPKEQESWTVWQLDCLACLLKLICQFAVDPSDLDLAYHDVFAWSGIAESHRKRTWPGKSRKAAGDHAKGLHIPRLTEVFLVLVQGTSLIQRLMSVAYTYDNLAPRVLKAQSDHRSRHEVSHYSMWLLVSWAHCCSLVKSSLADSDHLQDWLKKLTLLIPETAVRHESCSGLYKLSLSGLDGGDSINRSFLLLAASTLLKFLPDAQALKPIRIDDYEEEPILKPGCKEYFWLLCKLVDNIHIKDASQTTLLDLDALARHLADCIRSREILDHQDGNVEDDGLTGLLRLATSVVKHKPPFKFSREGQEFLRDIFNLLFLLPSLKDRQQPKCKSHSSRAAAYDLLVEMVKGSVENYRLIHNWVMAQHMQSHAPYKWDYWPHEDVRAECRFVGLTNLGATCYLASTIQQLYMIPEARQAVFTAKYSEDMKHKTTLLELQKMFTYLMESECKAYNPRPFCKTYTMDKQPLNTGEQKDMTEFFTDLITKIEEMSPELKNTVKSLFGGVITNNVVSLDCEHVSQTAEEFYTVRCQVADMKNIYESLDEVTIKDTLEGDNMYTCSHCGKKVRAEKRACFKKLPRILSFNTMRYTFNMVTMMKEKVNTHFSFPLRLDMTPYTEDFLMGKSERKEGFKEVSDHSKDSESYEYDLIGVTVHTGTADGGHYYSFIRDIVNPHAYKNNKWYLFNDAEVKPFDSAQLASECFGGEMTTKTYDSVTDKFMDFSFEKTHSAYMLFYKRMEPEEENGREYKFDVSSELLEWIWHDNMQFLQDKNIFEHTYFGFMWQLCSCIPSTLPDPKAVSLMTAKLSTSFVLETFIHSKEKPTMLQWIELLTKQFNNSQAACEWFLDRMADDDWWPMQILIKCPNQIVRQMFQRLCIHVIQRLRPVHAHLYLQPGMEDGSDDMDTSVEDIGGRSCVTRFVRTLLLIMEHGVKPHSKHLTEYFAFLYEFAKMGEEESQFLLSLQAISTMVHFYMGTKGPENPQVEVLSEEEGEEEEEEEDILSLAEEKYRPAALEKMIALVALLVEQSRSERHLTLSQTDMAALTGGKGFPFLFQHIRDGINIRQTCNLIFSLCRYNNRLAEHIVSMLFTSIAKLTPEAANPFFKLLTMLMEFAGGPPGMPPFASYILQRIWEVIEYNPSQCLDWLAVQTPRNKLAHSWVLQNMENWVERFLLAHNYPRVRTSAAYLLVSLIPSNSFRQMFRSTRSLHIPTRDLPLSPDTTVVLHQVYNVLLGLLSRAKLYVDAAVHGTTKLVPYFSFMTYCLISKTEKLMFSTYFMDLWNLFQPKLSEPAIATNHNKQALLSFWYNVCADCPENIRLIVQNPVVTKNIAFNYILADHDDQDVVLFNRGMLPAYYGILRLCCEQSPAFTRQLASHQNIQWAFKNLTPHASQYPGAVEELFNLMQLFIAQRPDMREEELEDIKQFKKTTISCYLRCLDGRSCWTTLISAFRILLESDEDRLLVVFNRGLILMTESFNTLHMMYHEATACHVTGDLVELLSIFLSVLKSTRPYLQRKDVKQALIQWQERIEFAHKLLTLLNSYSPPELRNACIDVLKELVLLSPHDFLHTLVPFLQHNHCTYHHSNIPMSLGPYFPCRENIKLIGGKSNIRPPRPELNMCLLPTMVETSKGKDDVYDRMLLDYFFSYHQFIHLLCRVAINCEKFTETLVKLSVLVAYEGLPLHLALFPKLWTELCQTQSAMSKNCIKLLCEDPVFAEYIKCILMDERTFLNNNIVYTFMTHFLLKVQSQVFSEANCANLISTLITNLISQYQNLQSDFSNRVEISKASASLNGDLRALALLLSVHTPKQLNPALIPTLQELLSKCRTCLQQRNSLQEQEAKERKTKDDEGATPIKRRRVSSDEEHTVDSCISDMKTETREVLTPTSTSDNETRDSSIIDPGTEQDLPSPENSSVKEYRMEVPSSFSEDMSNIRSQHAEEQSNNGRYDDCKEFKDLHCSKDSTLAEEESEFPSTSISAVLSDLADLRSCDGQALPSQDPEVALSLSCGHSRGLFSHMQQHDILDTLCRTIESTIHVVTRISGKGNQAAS
Summary of the method: (§1)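 Labelled DUBs were enriched with NeutrAvidin, digested with LysC and trypsin, and run by diaPASEF LC-MS/MS. The labelling used Biotin-Ahx-Ub-VS at 0.5 µM final for 1 h on HEK293T lysate (495 µg per sample) previously treated in triplicate with fragment at 200 µM or vehicle for 3 h. Values are average log2 fragment/vehicle ratios by unpaired t-test on global-median-normalised Spectronaut quantities of proteins with ≥2 unique peptides.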

[2] = target: T1, USP36 (UniProt Q9P275)
T1 sequence (whole entry): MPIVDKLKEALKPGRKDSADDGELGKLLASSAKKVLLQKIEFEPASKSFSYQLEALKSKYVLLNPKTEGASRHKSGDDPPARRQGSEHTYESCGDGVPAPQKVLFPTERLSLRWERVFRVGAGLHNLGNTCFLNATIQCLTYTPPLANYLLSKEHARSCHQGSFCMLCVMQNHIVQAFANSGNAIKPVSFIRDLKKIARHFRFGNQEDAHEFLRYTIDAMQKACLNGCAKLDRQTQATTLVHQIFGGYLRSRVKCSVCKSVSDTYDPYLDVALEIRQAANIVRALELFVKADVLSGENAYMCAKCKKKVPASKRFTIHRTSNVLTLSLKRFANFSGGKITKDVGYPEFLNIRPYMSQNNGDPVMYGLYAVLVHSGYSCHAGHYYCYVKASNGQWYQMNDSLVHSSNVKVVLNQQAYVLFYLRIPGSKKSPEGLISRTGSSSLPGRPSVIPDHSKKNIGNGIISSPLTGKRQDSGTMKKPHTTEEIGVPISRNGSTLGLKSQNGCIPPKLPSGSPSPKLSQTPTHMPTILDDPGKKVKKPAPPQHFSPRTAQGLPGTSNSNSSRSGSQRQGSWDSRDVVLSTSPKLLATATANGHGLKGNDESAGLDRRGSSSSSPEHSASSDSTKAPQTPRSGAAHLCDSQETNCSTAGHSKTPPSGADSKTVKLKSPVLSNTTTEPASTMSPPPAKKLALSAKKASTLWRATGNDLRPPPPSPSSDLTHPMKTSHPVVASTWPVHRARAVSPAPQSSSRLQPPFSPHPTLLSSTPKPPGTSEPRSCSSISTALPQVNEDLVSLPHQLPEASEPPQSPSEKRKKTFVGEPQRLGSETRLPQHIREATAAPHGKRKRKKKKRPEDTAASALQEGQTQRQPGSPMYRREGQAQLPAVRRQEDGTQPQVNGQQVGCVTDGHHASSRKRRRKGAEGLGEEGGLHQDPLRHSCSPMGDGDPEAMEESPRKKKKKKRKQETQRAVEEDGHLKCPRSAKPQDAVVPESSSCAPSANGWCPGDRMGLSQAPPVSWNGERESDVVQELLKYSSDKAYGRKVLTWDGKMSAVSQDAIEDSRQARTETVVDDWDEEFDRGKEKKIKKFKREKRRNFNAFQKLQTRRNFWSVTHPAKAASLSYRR
Summary of the method: as §1

[3] = target: T2, USP38 (UniProt Q8NB14)
T2 sequence (whole entry): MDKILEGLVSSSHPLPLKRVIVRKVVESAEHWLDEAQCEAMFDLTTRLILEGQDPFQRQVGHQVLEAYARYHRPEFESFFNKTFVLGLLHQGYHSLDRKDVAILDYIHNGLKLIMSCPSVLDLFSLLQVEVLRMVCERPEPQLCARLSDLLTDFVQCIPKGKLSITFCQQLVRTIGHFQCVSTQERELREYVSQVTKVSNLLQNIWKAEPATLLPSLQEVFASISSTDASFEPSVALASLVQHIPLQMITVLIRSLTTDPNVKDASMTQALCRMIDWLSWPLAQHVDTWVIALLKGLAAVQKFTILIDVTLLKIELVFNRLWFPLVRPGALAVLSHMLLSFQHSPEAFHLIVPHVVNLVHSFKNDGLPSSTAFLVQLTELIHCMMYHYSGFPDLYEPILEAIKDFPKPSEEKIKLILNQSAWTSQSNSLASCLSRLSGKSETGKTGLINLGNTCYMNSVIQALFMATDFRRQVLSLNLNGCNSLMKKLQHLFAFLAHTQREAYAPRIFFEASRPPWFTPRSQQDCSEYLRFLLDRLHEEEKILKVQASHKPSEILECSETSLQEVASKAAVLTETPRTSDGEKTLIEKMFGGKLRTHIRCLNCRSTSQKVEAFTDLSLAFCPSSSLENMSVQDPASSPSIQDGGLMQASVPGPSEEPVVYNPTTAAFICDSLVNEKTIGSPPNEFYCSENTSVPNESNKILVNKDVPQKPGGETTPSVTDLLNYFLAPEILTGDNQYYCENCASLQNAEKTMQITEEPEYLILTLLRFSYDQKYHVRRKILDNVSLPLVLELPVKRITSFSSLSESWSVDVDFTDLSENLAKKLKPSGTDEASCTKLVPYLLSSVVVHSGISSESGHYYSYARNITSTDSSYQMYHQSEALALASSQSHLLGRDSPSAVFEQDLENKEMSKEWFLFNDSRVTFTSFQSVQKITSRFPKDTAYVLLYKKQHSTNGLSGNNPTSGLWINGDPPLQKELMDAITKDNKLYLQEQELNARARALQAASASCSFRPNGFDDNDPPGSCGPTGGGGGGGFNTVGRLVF
Summary of the method: as §1

[4] = target: T3, USP39 (UniProt Q53GS9)
T3 sequence (whole entry): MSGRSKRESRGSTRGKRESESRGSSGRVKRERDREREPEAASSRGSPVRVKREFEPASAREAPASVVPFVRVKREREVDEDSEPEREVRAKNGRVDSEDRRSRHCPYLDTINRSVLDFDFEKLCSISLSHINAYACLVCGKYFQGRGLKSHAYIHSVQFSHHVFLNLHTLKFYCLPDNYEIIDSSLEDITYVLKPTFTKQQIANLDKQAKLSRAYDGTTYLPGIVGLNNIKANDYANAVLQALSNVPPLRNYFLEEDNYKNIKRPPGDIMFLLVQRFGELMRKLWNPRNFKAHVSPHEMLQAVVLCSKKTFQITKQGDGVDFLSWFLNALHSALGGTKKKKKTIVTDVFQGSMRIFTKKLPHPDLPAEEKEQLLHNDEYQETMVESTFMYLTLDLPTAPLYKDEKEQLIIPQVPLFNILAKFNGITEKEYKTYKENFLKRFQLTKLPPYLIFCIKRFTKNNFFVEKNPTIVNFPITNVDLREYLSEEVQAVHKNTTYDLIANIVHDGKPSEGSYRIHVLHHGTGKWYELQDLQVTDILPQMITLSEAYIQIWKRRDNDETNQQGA
Summary of the method: as §1

[5] = target: T4, USP4 (UniProt Q13107)
T4 sequence (whole entry): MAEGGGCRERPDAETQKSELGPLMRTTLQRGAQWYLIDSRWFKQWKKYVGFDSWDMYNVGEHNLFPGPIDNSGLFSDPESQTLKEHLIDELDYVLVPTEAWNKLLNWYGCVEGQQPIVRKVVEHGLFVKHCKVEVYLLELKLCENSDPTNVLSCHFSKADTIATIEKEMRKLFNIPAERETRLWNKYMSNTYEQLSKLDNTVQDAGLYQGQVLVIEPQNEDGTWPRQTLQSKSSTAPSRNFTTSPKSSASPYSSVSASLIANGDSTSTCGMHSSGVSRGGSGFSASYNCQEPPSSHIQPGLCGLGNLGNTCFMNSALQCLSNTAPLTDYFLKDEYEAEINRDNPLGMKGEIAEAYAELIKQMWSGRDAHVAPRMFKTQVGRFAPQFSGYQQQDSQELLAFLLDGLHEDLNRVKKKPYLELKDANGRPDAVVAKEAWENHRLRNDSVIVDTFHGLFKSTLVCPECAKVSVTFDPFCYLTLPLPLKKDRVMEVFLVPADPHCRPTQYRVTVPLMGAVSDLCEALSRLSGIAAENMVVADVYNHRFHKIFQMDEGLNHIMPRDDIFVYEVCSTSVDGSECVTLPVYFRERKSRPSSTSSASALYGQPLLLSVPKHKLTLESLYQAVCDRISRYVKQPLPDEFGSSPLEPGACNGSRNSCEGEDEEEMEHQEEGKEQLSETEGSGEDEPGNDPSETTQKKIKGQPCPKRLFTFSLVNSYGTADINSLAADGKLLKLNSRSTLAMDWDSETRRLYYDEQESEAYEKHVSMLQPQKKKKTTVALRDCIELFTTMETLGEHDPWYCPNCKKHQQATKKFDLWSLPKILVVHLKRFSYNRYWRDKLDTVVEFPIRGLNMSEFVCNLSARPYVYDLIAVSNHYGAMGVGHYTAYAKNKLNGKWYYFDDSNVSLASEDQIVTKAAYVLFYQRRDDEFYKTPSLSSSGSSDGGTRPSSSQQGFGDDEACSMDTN
Summary of the method: as §1

Measured: log2 ratio of Biotin-Ahx-Ub-VS probe labelling

Cc1cccc(N2CCC(NC(=O)CCl)C2=O)c1 (stereo not given)
inactive: [1] 0.0479 | [2] -0.0247 | [3] -0.169 | [4] -0.32 | [5] -0.134
